The list is not random: actives were taken first. Their share in the collection is about 5.2%.
APOBEC3G inh: inhibitors of human APOBEC3G DNA deaminase. Q9HC16. recombinant A3G, ssDNA deamination FAM/TAMRA fluorescence. inhibition, % at 20 µM. 0.28% of 330,000 active;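 active = inhibition of at least 40% at 20 µM, with no more than 30% in the related APOBEC3A deaminase screen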
APOBEC3A inh: inhibitors of human APOBEC3A DNA deaminase; recombinant A3A, FAM/TAMRA ssDNA deamination fluorescence; inhibition, % at 20 µM; 0.41% of 330,000 active; AID 493011;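 active = at least 40% inhibition at 20 µM here, with at most 30% in a related deaminase screen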
CR mimetic SO: caloric restriction mimetics inhibiting age-related superoxide in yeast; S. cerevisiae aged cells, superoxide DHE fluorescence; stronger effect = lower value; superoxide response (% of plate mean), % at 10 µM; 0.18% of 330,000 active;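 active = superoxide response under a set limit, about three screen SD below normal, cut at about 65% in these data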;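 note: yeast aged for seven days with compound at 30 °C before DHE staining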
NRP1-CendR mod: NRP-1/CendR interaction modulation | O14786 | FAM-RPARPAR peptide binding to NRP-1, fluorescence polarization | inhibition, % at 25 µM | 0.85% of 360,000 active;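 active = inhibition or corrected inhibition above about 18%, plus a signal ratio from 0.5 to 1.5, limit read from the data, passing the limit was not always enough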
Target sequence (O14786 whole entry, looked up): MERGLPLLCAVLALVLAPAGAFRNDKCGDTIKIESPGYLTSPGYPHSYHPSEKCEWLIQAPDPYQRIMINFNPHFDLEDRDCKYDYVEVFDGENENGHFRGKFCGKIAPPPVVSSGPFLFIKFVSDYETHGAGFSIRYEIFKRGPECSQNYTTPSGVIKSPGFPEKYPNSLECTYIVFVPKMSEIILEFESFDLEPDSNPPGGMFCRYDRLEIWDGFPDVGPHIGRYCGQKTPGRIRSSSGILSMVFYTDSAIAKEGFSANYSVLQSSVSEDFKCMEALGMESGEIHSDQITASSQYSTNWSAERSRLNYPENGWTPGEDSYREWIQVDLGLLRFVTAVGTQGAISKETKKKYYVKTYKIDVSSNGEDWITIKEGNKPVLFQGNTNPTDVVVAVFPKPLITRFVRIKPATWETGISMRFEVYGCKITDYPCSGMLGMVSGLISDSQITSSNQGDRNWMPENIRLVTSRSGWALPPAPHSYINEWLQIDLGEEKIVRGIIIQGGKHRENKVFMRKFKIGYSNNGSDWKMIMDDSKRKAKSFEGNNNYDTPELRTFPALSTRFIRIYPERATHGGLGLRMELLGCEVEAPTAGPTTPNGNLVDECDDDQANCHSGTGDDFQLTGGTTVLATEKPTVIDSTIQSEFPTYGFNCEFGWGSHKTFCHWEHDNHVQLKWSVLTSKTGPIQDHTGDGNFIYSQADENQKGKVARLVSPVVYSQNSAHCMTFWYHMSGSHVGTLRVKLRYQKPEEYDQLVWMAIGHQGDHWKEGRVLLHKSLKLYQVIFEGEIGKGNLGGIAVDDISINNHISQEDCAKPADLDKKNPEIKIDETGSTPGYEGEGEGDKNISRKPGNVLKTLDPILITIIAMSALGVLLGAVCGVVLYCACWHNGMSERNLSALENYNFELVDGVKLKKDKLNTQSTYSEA
PfM18AAP inh: PfM18AAP enzyme inhibition. recombinant PfM18AAP, H-Glu-NHMec fluorogenic cleavage. inhibition, % at 7.35 µM. 1.2% of 290,000 active;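 active = inhibition above the campaign mean inhibition over all tested compounds plus 3 SD, cut at about 28% in these data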
ALR H2O2 inh: human ALR oxidase inhibition via reduced H2O2; P55789; purified ALR, DTT oxidation, H2O2 HRP-luminol luminescence; inhibition, % (no concentration beside the values); 3.8% of 290,000 active; AID 485317;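 active = mean replicate inhibition above about 79%, with every replicate also reaching it, limit read from the data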
Each line names hits and unclear results; the compound was inactive in the other large screens.

Cc1cc(C)c(S(=O)(=O)Nc2ccc(C(=O)O)cc2)cc1S(=O)(=O)Nc1ccc(C(=O)O)cc1	none (no result: PfM18AAP inh)
COc1ccc(C)cc1NC(=O)CCN1CCN(c2ccccc2F)CC1	none
CCCCOc1ccc(N(CC(=O)NCc2ccco2)C(=O)CCC(=O)Nc2nccs2)cc1	none (no result: ALR H2O2 inh)
CC(C)CCOC(=O)/C(=C/c1ccco1)NC(=O)/C=C/c1ccccc1	ALR H2O2 inh 90
CCOC(=O)C(=O)NNc1cccc(C)c1C	ALR H2O2 inh 98
O=C(CN1CCN(c2ccccn2)CC1)Nc1cccc(S(=O)(=O)N2CCCC2)c1	none
Clc1ccc(SCCOCCN2CCc3ccccc3C2)cc1	none
CC(=O)Nc1ccc(NC(=O)CSC2=NCCS2)cc1	none (no result: APOBEC3G inh, APOBEC3A inh, CR mimetic SO, ALR H2O2 inh)
CN(C)c1ccc(CNc2ccc3c(c2)ncn3C(C)(C)C)cc1	ALR H2O2 inh 93
COc1ccc(NC(=O)CSc2nc(=O)n(CCN3CCOCC3)c3c2CCC3)cc1	ALR H2O2 inh 98 (no result: PfM18AAP inh)
O=C(CCNS(=O)(=O)c1ccccc1)N1CCN(c2ccccc2)CC1	ALR H2O2 inh 96
NC(=O)c1ccc(Nc2nnc(-c3ccc(O)cc3)c3ccccc23)cc1	ALR H2O2 inh 96
Cc1ccc(NC2CCCN(C(=O)CCCN3CCCCC3=O)C2)cc1C (stereo not given)	ALR H2O2 inh 98.5
Nc1ccccc1C(=O)Nc1ccc(Cl)cc1Cl	none
COc1ccccc1N1CCN(c2ccc([N+](=O)[O-])cc2Cl)CC1	none
COc1ccc(C2(C(=O)NC3CCCCC3)CCOCC2)cc1OC	NRP1-CendR mod 24
CCC(C)(C)C1CCc2[nH]nc(C(=O)NC3CCCCC3)c2C1 (stereo not given)	none (no result: PfM18AAP inh)
Cc1ccc(N)c([N+](=O)[O-])c1	none (no result: PfM18AAP inh)
O=C(O)c1ccc(Nc2ccc([N+](=O)[O-])c3nonc23)cc1	none
Oc1ccc(Nc2nc(-c3ccccc3)nc3ccccc23)cc1	ALR H2O2 inh 97.8
COCCn1c(SCC(=O)c2ccccc2)nc2ccccc2c1=O	ALR H2O2 inh 97
COc1cc(C)ccc1OCc1cc(C(=O)NCCN2CCCC(O)C2)no1 (stereo not given)	none
COc1ccc(-c2csc(NC(=O)[C@H](C)N3C(=O)C4CC=CCC4C3=O)n2)cc1OC (stereo not given in full)	ALR H2O2 inh 91.4 (no result: PfM18AAP inh)
CCc1ccc(-n2c(Cn3nc(C(F)(F)F)cc3C)n[nH]c2=S)cc1	none
CCn1c(Cc2ccccc2)nnc1SCC(=O)Nc1ccc(N)cc1	ALR H2O2 inh 87
CC(=O)Nc1ccc(S(=O)(=O)NC(C)C(=O)NC(C)c2ccccc2)cc1 (stereo not given)	ALR H2O2 inh 98.7
CC(=O)Nc1ccc(C(=O)NCC(c2ccco2)N(C)C)cc1 (stereo not given)	none
CC(Nc1nc(-c2ccc(F)cc2)cs1)c1nc2cc(Cl)c(Cl)cc2n1CCOCCO (stereo not given)	none (no result: PfM18AAP inh)
Cc1cccc(-c2nc3sc(C)cc3c(=O)o2)c1	ALR H2O2 inh 97.3
COc1ccc(C(=O)Nc2c(F)c(F)c(F)c(F)c2F)c(OC)c1	NRP1-CendR mod 20
CCN(CC(=O)Nc1ccc(NC(C)=O)cc1)C(=O)c1ccc2c(c1)S(=O)(=O)N=C1CCCCCN12	none (no result: PfM18AAP inh)
O=C(NCC1CCCO1)c1cccc(S(=O)(=O)Nc2ccc(SC(F)F)cc2)c1 (stereo not given)	ALR H2O2 inh 98 (no result: PfM18AAP inh)
Cc1ccc(-c2nc(CSCC(=O)Nc3cc(C)on3)c(C)o2)cc1	none (no result: ALR H2O2 inh)
Oc1ccc(/C=N/N=C(c2ccccc2)c2ccccc2)c(O)c1O	ALR H2O2 inh 98 (no result: APOBEC3G inh, APOBEC3A inh)
O=C(c1cc2ccccc2oc1=O)N1CCOCC1	none
CCOc1cccc(OCCCNCCCOC)c1	none
COc1ccc(S(=O)(=O)N2CCOCC2)cc1NC(=O)COc1cccnc1[N+](=O)[O-]	none
CN(C)CCC(=O)N1c2ccccc2Sc2ccc(C(F)(F)F)cc21	ALR H2O2 inh 98
O=S(=O)(O)c1cccc2cccc(Nc3ccccc3)c12	ALR H2O2 inh 98.7 (no result: PfM18AAP inh)
COC(=O)c1ccc(-n2cc(-c3ccc(OC)cc3)[nH]c2=S)cc1	PfM18AAP inh 28.5, ALR H2O2 inh 88.3 (no result: APOBEC3G inh, APOBEC3A inh)
CCN1C(=O)[C@H]2[C@H]3CN=C(SCc4ccc(C#N)cc4)N3[C@@](Cc3ccccc3)(C(=O)OC)[C@H]2C1=O	none (no result: PfM18AAP inh, ALR H2O2 inh)
COC(=O)c1cc2ccccc2c([N+](=O)[O-])c1O	NRP1-CendR mod 22.7 (no result: APOBEC3G inh, APOBEC3A inh, CR mimetic SO, PfM18AAP inh, ALR H2O2 inh)
Cc1ccc(-c2nc(C3CCCN(S(=O)(=O)c4ccc(C(F)(F)F)cc4)C3)no2)cc1 (stereo not given)	none
O=C(CSc1nc(-c2ccccc2Cl)ns1)c1ccc(Cl)cc1	none
NC(=O)NC(=O)CC1S/C(=N/N=C2\CSC(=O)N2)NC1=O (stereo not given)	ALR H2O2 inh 85
COC(=O)C(C(=O)OC)C(C(=O)OC)C(C(=O)OC)C(=O)OC	none
Cc1cccc(N(C(=O)Cn2nnc3ccccc32)C(C(=O)NCc2ccco2)c2ccncc2)c1 (stereo not given)	none
Oc1ccc(/C=N/NC2=NCCCCC2)cc1	ALR H2O2 inh 99
Cc1ccc(-c2nc(CS(=O)CC(=O)N3CCN(c4ccc(F)cc4)CC3)c(C)o2)cc1 (stereo not given)	ALR H2O2 inh 98.5
CNC(=O)c1ccc(Nc2nnc(-c3ccc(C(N)=O)cc3)c3ccccc23)cc1	none
COc1ccc(CNC(=O)[C@@H](C)NC(=O)[C@@H]2Cc3ccccc3CN2)cc1	none
Cc1ccccc1C(=O)Oc1ccc(Sc2ccc(O)cc2)cc1	none (no result: NRP1-CendR mod, ALR H2O2 inh)
NNC(=O)Cn1c(-c2ccccc2)cc2ccccc21	none
O=[N+]([O-])c1ccccc1N=Nc1ccc(O)cc1	ALR H2O2 inh 80 (no result: PfM18AAP inh)
Cn1ncc(C#N)c1NC(=O)C1CC(c2ccccc2Cl)=NO1 (stereo not given)	CR mimetic SO 44 (no result: NRP1-CendR mod)
CCOC(=O)c1c2ccc(OCC(=O)N/N=C/c3ccc(Cl)cc3)cc2n2ccccc12	none (no result: APOBEC3G inh, APOBEC3A inh, CR mimetic SO, NRP1-CendR mod, ALR H2O2 inh)
CC(C)NC(=O)/C(C#N)=C/c1ccc(N(C)C)o1	ALR H2O2 inh 98
CCOC(=O)CSc1nc(Cc2ccccc2)nc2ccccc12	none
CC(C(=O)Nc1cccc([N+](=O)[O-])c1)N(c1ccccc1)S(C)(=O)=O (stereo not given)	none
COCCCN1C(=O)C(=O)/C(=C(/O)c2ccc(S(=O)(=O)N3CCCCC3)cc2)C1c1ccc(F)cc1 (stereo not given)	none
Cc1ccc(NC2=CC(=O)CCC2)cc1C	NRP1-CendR mod 46.3
CCOc1ccc(CSC(CC(=O)O)C(=O)O)cc1 (stereo not given)	ALR H2O2 inh 98
CCN(CC)c1ccc(C2CC(=O)NC3=C2C(=O)CC(C)(C)C3)cc1 (stereo not given)	ALR H2O2 inh 95

High-throughput results as filed in PubChem BioAssay.
